From PubChem BioAssay (EPA / NIEHS)
Inconclusive results are not listed. Activity calls are given as the source filed them. The calls were made as follows: active = hit-call score of the fitted dose curve at least 0.9, where 1 is the maximum; inconclusive = response in the unintended direction; inactive = score below 0.9.

Legend:
[1] = target: guinea pig Opioid, Kappa 1 Receptor (OpiateK), OPRK1 (gene 100135587) (UniProt P41144); assay: NVS_GPCR_gOpiateK: NovaScreen (NVS) G Protein-Coupled Receptor Assay for guinea pig Opioid, Kappa 1 Receptor (OpiateK) (AID 2283252);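 also: radioligand displacement from kappa opioid receptor in guinea pig cerebellar membranes; active means reduced radioligand binding relative to DMSO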
Chain of guinea pig Opioid, Kappa 1 Receptor (OpiateK), OPRK1 (gene 100135587) (P41144 whole entry, looked up): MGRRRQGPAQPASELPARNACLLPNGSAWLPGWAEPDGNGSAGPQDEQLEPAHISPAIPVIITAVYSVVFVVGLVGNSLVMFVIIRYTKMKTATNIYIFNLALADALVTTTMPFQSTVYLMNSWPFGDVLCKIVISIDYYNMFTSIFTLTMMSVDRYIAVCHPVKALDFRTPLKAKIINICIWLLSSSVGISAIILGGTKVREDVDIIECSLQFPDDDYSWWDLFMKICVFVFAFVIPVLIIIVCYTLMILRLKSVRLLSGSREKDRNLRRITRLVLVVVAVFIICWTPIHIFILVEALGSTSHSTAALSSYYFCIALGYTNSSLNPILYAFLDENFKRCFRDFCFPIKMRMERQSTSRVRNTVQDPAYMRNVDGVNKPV
How it was run: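 Guinea pig cerebellar membranes, radioligand displacement with filter-based scintillation counting, 2 h after dosing. Primary screen single concentration 25 uM in duplicate; actives retested in concentration series; loss of binding fitted versus DMSO.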

[2] = target: rat Monoamine Oxidase, MAO-B, Peripheral (MAOBP), Maob (gene 25750) (UniProt P19643); assay: NVS_ENZ_rMAOBP: NovaScreen (NVS) Enzymatic Assay for rat Monoamine Oxidase, MAO-B, Peripheral (MAOBP) (AID 2283242)
Chain of rat Monoamine Oxidase, MAO-B, Peripheral (MAOBP), Maob (gene 25750) (P19643 whole entry, looked up): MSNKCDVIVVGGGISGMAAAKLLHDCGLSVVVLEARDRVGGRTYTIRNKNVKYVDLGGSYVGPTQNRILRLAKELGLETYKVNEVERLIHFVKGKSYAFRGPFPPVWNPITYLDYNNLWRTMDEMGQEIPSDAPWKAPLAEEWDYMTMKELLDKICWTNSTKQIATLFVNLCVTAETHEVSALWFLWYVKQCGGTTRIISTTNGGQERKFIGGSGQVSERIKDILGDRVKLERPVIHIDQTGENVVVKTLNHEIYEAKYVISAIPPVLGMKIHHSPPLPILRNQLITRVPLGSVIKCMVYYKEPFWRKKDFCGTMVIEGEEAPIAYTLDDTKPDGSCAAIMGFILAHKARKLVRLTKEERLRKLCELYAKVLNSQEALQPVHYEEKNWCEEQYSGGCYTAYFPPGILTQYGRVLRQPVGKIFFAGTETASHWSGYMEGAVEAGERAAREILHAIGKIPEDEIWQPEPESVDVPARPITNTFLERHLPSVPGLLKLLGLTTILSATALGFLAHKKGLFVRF

[3] = target: human Adenosine A1 Receptor (AdoRA1), ADORA1 (gene 134) (UniProt P30542); assay: NVS_GPCR_hAdoRA1: NovaScreen (NVS) G Protein-Coupled Receptor Assay for human Adenosine A1 Receptor (AdoRA1) (AID 2283254)
How it was run: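 Membranes from human cortical tissue were incubated with radioligand and test chemical for 1 hour, then filtered and counted. Activity was taken as signal loss relative to DMSO, screened at 25 uM in duplicate before concentration-response follow-up.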

[4] = target: human Adenosine A2a Receptor (AdoRA2a), ADORA2A (gene 135) (UniProt P29274); assay: NVS_GPCR_hAdoRA2a: NovaScreen (NVS) G Protein-Coupled Receptor Assay for human Adenosine A2a Receptor (AdoRA2a) (AID 2283256)
Chain of human Adenosine A2a Receptor (AdoRA2a), ADORA2A (gene 135) (P29274 whole entry, looked up): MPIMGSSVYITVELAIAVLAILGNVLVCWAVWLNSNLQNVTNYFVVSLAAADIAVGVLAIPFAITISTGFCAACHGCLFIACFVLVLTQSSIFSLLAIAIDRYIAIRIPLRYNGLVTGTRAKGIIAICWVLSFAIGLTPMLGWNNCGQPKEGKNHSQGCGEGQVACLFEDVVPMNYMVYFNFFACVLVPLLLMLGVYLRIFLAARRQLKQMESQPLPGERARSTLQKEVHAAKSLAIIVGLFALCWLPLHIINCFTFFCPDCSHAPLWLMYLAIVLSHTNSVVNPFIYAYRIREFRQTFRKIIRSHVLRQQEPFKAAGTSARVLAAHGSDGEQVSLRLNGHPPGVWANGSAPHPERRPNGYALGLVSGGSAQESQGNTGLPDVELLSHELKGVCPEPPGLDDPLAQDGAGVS
How it was run: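 Radioligand displacement on HEK293-derived membrane protein, cell-free; filter-based scintillation counting 1.5 hours after dosing, loss of signal vs DMSO. Single-point duplicate screen at 25 uM, actives retested in concentration series.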

[5] = system: guinea pig Leukotriene B4 Receptor (LTB4), gene 100379538; assay: NVS_GPCR_gLTB4: NovaScreen (NVS) G Protein-Coupled Receptor Assay for guinea pig Leukotriene B4 Receptor (LTB4) (AID 2283247)
How it was run: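 Radioligand displacement on guinea pig spleen membranes, filter-based scintillation counting 2 h after dosing. Primary duplicate single point at 25 uM; hits over threshold (e.g. 30% inhibition) run in concentration-response up to 50 uM, DMSO baseline.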

[6] = target: Adenosine receptor A1 (Bos taurus) (UniProt P28190); assay: NVS_GPCR_bAdoR_NonSelective: NovaScreen (NVS) G Protein-Coupled Receptor Assay for bovine Adenosine Receptor (AdoR), Non-selective Binding (AID 2283244)
Chain of Adenosine receptor A1 (Bos taurus) (P28190 whole entry, looked up): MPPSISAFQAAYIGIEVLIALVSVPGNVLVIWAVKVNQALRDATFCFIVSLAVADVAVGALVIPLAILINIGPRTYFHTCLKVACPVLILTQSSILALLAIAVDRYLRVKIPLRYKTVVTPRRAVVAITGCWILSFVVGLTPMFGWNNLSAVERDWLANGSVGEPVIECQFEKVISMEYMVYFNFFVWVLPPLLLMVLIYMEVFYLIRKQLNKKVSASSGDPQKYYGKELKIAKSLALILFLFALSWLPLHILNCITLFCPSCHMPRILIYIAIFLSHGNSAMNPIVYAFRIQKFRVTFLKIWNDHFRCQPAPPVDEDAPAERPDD
How it was run: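 Bovine striatal membranes, radioligand displacement binding, 1 h after dosing, filter-based scintillation counting. Screened in duplicate at 25 uM, then concentration-response up to 50 uM; loss of specific binding relative to DMSO.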

[7] = system: guinea pig Muscarinic, Peripheral (Mperiperal) Receptor, Non-selective Binding, gene 100379235; assay: NVS_GPCR_gMPeripheral_NonSelective: NovaScreen (NVS) G Protein-Coupled Receptor Assay for guinea pig Muscarinic, Peripheral (Mperiperal) Receptor, Non-selective Binding (AID 2283250)
How it was run: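 Guinea pig bladder membranes, radioligand binding read 1 h after dosing by filter scintillation counting; loss of signal vs DMSO. Primary duplicate screen at 25 uM, then concentration-response up to 50 uM.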

[8] = target: bovine Dopamine Receptor (DR), Non-selective Binding, DRD1 (gene 281125) (UniProt Q95136); assay: NVS_GPCR_bDR_NonSelective: NovaScreen (NVS) G Protein-Coupled Receptor Assay for bovine Dopamine Receptor (DR), Non-selective Binding (AID 2283241)
Chain of bovine Dopamine Receptor (DR), Non-selective Binding, DRD1 (gene 281125) (Q95136 whole entry, looked up): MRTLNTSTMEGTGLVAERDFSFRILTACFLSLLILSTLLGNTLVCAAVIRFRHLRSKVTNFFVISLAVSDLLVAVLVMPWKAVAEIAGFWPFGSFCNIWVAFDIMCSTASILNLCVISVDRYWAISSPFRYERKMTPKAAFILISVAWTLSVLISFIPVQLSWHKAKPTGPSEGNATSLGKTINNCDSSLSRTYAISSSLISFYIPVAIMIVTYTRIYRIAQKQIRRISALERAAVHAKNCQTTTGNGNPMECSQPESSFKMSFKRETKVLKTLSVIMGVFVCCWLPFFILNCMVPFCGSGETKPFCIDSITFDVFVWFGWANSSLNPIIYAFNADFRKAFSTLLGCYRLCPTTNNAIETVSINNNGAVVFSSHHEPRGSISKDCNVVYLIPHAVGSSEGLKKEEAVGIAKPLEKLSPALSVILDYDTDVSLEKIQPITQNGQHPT
How it was run: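 Bovine striatal membranes; radioligand displacement read by filtration and scintillation counting 1 h after dosing, loss of signal vs DMSO. Screened in duplicate at 25 uM, then concentration-response for hits.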

[9] = system: rat Monoamine Oxidase, MAO-A, Central (MAOAC), gene 29253; assay: NVS_ENZ_rMAOAC: NovaScreen (NVS) Enzymatic Assay for rat Monoamine Oxidase, MAO-A, Central (MAOAC) (AID 2283243);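 also: potency refers to inhibition seen as signal drop below DMSO baseline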
How it was run: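 Steps: rat brain protein extract dosed with test chemical (25 uM, duplicate, primary); incubated 1.5 h; radiolabelled product separated from substrate and counted. Signal loss versus DMSO scored as inhibition.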

[10] = NVS_GPCR_bNPY_NonSelective: NovaScreen (NVS) G Protein-Coupled Receptor Assay for bovine Neuropeptide Y (NPY) Receptor, Non-selective Binding (AID 2283245)
How it was run: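 Bovine hippocampal membranes incubated 1 hour with radioligand and test chemical. Bound ligand measured by filter-based scintillation counting. Single-concentration screen at 25 uM in duplicate, then concentration-response up to 50 uM.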

[11] = target: guinea pig Leukotriene D4 Receptor (LTD4), CYSLTR1 (gene 100135514) (UniProt Q2NNR5); assay: NVS_GPCR_gLTD4: NovaScreen (NVS) G Protein-Coupled Receptor Assay for guinea pig Leukotriene D4 Receptor (LTD4) (AID 2283248)
How it was run: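 Radioligand displacement on guinea pig lung membranes, 1 h incubation, filtration and scintillation counting; DMSO as negative control. Duplicate 25 uM primary screen, then singleton concentration-response up to 50 uM.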

[12] = target: human Serotonin, 5-Hydroxytryptamine Receptor 5A (5HT5A), HTR5A (gene 3361) (UniProt P47898); assay: NVS_GPCR_h5HT5A: NovaScreen (NVS) G Protein-Coupled Receptor Assay for human Serotonin, 5-Hydroxytryptamine Receptor 5A (5HT5A) (AID 2283251)
Chain of human Serotonin, 5-Hydroxytryptamine Receptor 5A (5HT5A), HTR5A (gene 3361) (P47898 whole entry, looked up): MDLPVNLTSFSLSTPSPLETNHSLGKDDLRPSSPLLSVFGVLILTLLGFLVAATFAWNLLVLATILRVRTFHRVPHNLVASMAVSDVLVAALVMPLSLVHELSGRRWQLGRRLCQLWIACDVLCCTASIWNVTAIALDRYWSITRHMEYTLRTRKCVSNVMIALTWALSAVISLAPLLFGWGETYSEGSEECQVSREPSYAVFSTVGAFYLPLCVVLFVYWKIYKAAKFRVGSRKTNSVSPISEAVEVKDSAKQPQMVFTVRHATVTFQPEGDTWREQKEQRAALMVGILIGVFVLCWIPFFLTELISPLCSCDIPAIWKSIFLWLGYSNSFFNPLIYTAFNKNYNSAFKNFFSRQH
How it was run: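 Cell-free radioligand displacement binding on HEK293-derived membrane protein, 1 h incubation, filter-based scintillation counting. Primary screen in duplicate at 25 uM, actives followed in concentration series; loss of signal fitted versus DMSO.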

[13] = target: human Serotonin, 5-Hydroxytryptamine Receptor 6 (5HT6), HTR6 (gene 3362) (UniProt P50406); assay: NVS_GPCR_h5HT6: NovaScreen (NVS) G Protein-Coupled Receptor Assay for human Serotonin, 5-Hydroxytryptamine Receptor 6 (5HT6) (AID 2283253)
How it was run: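 Radioligand binding to 5HT6 in HEK293-derived membranes, cell-free, 1 h after dosing; bound ligand measured by filter-based scintillation counting. Primary screen in duplicate at 25 uM; actives retested in concentration series.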

[14] = target: human Serotonin, 5-Hydroxytryptamine Receptor 7 (5HT7), HTR7 (gene 3363) (UniProt P34969); assay: NVS_GPCR_h5HT7: NovaScreen (NVS) G Protein-Coupled Receptor Assay for human Serotonin, 5-Hydroxytryptamine Receptor 7 (5HT7) (AID 2283255);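 also: hits reduce specific radioligand binding relative to DMSO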
Chain of human Serotonin, 5-Hydroxytryptamine Receptor 7 (5HT7), HTR7 (gene 3363) (P34969 whole entry, looked up): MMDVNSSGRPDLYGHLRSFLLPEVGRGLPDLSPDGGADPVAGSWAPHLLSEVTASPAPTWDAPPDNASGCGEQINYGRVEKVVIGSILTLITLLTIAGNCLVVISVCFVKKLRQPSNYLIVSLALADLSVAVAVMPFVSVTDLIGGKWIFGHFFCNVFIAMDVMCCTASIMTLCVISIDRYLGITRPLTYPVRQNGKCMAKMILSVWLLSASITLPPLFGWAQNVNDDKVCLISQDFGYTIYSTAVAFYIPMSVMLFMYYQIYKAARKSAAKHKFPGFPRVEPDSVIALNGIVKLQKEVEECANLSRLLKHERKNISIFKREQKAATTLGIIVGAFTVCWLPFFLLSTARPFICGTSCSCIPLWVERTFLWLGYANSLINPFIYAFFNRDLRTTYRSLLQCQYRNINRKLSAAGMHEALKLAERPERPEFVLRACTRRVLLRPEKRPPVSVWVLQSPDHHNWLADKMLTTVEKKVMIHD
How it was run: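 Radioligand displacement on membranes from CHO cells expressing human 5HT7, 1 h incubation, filter-based scintillation counting. Primary screen used a single 25 uM concentration in duplicate; actives were followed up in concentration series.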

[15] = target: human Adrenergic, Alpha 2A Receptor (Adra2A), ADRA2A (gene 150) (UniProt P08913); assay: NVS_GPCR_hAdra2A: NovaScreen (NVS) G Protein-Coupled Receptor Assay for human Adrenergic, Alpha 2A Receptor (Adra2A) (AID 2283257)
Chain of human Adrenergic, Alpha 2A Receptor (Adra2A), ADRA2A (gene 150) (P08913 whole entry, looked up): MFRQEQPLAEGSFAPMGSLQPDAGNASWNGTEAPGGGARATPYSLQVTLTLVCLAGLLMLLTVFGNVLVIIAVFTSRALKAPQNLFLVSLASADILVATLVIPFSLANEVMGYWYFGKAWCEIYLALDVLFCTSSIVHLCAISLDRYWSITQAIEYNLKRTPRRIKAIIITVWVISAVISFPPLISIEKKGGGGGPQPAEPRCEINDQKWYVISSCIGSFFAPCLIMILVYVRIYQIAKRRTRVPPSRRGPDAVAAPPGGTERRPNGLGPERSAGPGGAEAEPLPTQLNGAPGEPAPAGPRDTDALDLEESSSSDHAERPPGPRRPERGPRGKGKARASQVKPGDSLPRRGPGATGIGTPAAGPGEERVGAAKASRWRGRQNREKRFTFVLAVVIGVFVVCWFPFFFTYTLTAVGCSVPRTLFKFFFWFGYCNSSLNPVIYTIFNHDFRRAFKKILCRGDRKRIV
How it was run: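 Radioligand filter-binding was run on HT29-derived membranes, cell-free, read by scintillation counting 1 h after dosing. Primary screening was in duplicate at 25 uM, with concentration series in follow-up. Loss of signal versus DMSO indicates displacement.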

[16] = target: human Adrenergic, Beta 1 Receptor (Adrb1), ADRB1 (gene 153) (UniProt P08588); assay: NVS_GPCR_hAdrb1: NovaScreen (NVS) G Protein-Coupled Receptor Assay for human Adrenergic, Beta 1 Receptor (Adrb1) (AID 2283258)
Chain of human Adrenergic, Beta 1 Receptor (Adrb1), ADRB1 (gene 153) (P08588 whole entry, looked up): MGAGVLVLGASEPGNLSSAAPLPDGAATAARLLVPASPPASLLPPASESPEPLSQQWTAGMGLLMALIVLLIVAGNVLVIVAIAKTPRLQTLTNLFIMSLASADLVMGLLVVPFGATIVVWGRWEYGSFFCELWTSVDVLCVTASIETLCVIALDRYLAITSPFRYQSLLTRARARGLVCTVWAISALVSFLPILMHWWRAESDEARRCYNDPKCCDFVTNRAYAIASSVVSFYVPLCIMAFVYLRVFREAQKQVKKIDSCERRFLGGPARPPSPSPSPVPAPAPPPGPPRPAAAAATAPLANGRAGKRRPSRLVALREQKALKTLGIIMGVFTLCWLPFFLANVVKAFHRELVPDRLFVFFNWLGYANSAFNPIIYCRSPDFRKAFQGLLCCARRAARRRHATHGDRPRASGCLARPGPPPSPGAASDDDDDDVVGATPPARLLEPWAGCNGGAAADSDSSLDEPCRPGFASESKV
How it was run: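 Cell-free radioligand displacement on receptor from human neuroepithelioma cells; 2 h after dosing, filter-based scintillation counting. Primary screen in duplicate at 25 uM, actives retested in concentration series; loss of signal vs DMSO baseline.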

[17] = target: rat Monoamine Oxidase, MAO-B, Central (MAOBC), Maob (gene 25750) (UniProt P19643); assay: NVS_ENZ_rMAOBC: NovaScreen (NVS) Enzymatic Assay for rat Monoamine Oxidase, MAO-B, Central (MAOBC) (AID 2283238)
Chain of rat Monoamine Oxidase, MAO-B, Central (MAOBC), Maob (gene 25750) (P19643 whole entry, looked up): as the sequence (P19643 whole entry, looked up) above
How it was run: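 MAO-B activity in rat brain tissue preparation, cell-free, measured radiometrically by scintillation counting 1.17 h after dosing. Screened in duplicate at 25 uM; actives then in concentration-response up to 50 uM. Loss of signal versus DMSO scored.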

[18] = system: bovine Histamine 1 Receptor (H1), gene 281231; assay: NVS_GPCR_bH1: NovaScreen (NVS) G Protein-Coupled Receptor Assay for bovine Histamine 1 Receptor (H1) (AID 2283246)
How it was run: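 Radioligand displacement on bovine cerebellar membranes, 1 h after dosing, filter-based scintillation read-out; loss of signal vs DMSO. Duplicate single-concentration screen at 25 uM, then concentration-response up to 50 uM for hits.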

[19] = target: human Serotonin, 5-Hydroxytryptamine Receptor 2A (5HT2A), HTR2A (gene 3356) (UniProt P28223); assay: NVS_GPCR_h5HT2A: NovaScreen (NVS) G Protein-Coupled Receptor Assay for human Serotonin, 5-Hydroxytryptamine Receptor 2A (5HT2A) (AID 2283249)
Chain of human Serotonin, 5-Hydroxytryptamine Receptor 2A (5HT2A), HTR2A (gene 3356) (P28223 whole entry, looked up): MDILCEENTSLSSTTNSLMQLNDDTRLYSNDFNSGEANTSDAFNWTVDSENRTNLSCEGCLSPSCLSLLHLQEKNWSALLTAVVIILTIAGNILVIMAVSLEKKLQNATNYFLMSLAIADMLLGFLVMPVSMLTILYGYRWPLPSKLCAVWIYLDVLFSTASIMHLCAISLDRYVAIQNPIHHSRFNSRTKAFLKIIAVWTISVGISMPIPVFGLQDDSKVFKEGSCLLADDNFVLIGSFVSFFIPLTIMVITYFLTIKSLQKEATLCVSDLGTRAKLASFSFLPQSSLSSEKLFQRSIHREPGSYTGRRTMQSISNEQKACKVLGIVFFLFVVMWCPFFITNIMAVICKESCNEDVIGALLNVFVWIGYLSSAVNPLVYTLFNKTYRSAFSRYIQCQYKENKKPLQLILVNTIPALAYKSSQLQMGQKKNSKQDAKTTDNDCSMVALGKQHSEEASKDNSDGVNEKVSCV
How it was run: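 Human cortex membranes, cell-free radioligand binding; filter-based scintillation read 1.5 h after dosing. Duplicate screen at 25 uM first; displacement of specific binding (loss of signal) versus DMSO.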

For `CCCSC(=O)N(CCC)CCC`, the outcome [1] was “inactive”.

With `CO[C@@H]1[C@H](OC(=O)NC(=O)CCl)CC[C@]2(CO2)[C@H]1[C@@]1(C)O[C@@H]1CC=C(C)C` the outcome [2] was “inactive”.

For `Cc1cccc(N)c1N`, the AC50 [3] was 8.22 µM (active) and the AC50 [4] was 4.24 µM (active).

With `Nc1ccc(Cc2ccc(N)cc2)cc1` the AC50 [5] was 2.83 µM (active).

With `CS(=O)(=O)NC(=O)c1cc(Oc2ccc(C(F)(F)F)cc2Cl)ccc1[N+](=O)[O-]` the outcome [6] was “inactive”.

For `O=C(Oc1ccc(Br)cc1)N1CCN2CCC1CC2`, the AC50 [7] was 15 µM (active).

With `[Cl-].[Cl-].[Hg+2]` the AC50 [8] was 11.6 µM (active), the AC50 [2] was 9.04 µM (active) and the outcome [9] was “inactive”. The AC50 [6] was 19.1 µM (active), the AC50 [10] was 12 µM (active) and the AC50 [11] was 1.4 µM (active). For the same compound, the AC50 [7] was 9.07 µM (active), the AC50 [12] was 1.59 µM (active) and the AC50 [1] was 13.5 µM (active). For the same compound, the AC50 [13] was 1.56 µM (active), the AC50 [14] was 0.928 µM (active) and the AC50 [4] was 5.19 µM (active). The AC50 [15] was 2.23 µM (active) and the AC50 [16] was 0.303 µM (active).

With `CCOC(=O)[C@]1(c2ccccc2)Oc2ccccc2[C@@H]1N` the AC50 [17] was 10.2 µM (active), the AC50 [8] was 1.04 µM (active) and the AC50 [2] was 2.44 µM (active). The AC50 [18] was 7.49 µM (active), the AC50 [19] was 3.91 µM (active) and the AC50 [7] was 13.3 µM (active). The AC50 [12] was 0.659 µM (active), the AC50 [13] was 0.824 µM (active) and the AC50 [14] was 0.0948 µM (active). The AC50 [15] was 6.2 µM (active) and the AC50 [16] was 1.41 µM (active).

In the case of `Oc1ccc2ccc3cccc4ccc1c2c34`, the AC50 [9] is reported as 0.255 µM (active).

With `CN(C)C(=O)Nc1ccc(Cl)cc1` the AC50 [9] was 25 µM (active).

In the case of `CCCCCCCCn1sccc1=O`, the outcome [10] is reported as “inactive”, the AC50 [12] is reported as 26 µM (active) and the AC50 [1] is reported as 18.2 µM (active). The AC50 [14] was 17.9 µM (active), the outcome [15] was “inactive” and the AC50 [16] was 12.2 µM (active).

For `Nc1ccc([N+](=O)[O-])cc1`, the AC50 [9] was 36.3 µM (active).

For `O=[N+]([O-])C(Br)(CO)CO`, the AC50 [17] was 35.6 µM (active), the AC50 [6] was 16.5 µM (active) and the outcome [19] was “inactive”. For the same compound, the AC50 [1] was 25 µM (active).

In the case of `CC(C)COC(=O)c1ccccc1C(=O)OCC(C)C`, the outcome [2] is reported as “inactive”.

In the case of `CN(C)c1ccc(C(=O)c2ccc(N(C)C)cc2)cc1`, the AC50 [17] is reported as 7.63 µM (active), the AC50 [2] is reported as 18.6 µM (active) and the AC50 [9] is reported as 5.33 µM (active).

With `CCOc1cccc(C2(N3CCN(c4ccccc4)CC3)CCC(C)CC2)c1` (configuration not stated) the AC50 [9] was 4.53 µM (active) and the outcome [6] was “inactive”.

With `Nc1cc(Cl)cc(C(=O)O)c1Cl` the outcome [2] was “inactive”.

In the case of `Cn1cc(-c2ccccc2)c(=O)c(-c2cccc(C(F)(F)F)c2)c1`, the outcome [2] is reported as “inactive”.

For `CC(C)(O)c1cnn2c(-c3ccc(F)c(-c4c(F)cccc4C#N)c3)cnc2n1`, the outcome [17] was “inactive”, the outcome [2] was “inactive” and the AC50 [4] was 0.0738 µM (active).

With `CCNS(=O)(=O)C(F)(F)C(F)(F)C(F)(F)C(F)(F)C(F)(F)C(F)(F)C(F)(F)C(F)(F)F` the AC50 [4] was 14.5 µM (active).
